# Screening results: PubChem BioAssay, several laboratories
# C8 TRAIL sens = caspase-8 TRAIL sensitization. actives 1% (n = 360,000). NB7+C8 cells + TRAIL, ATPlite viability luminescence. inhibition (viability loss, TRAIL sensitization), % at 10 µM;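 active = compounds causing at least 50% loss of cell viability in the single-dose screen, relative to plate controls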
# TROY signal inh = inhibitors of TROY-dependent NF-kB signaling; Q293 LMP1-TROYcd NF-kB luciferase reporter, 4 h; inhibition, % at 10 µM; actives 0.98% (n = 360,000);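 active = compounds whose plate-normalised and pattern-corrected inhibition of the luciferase reporter signal at the single screening dose is 50% or more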
# aSyn 5UTR inh = 5' untranslated region of α-synuclein, MLPCN primary screen. alpha-synuclein 5'UTR reporter, inhibitor activity. inhibition, % (tested at 7.5 µM). actives 0.82% (n = 300,000); in the data active = inhibition above about 60%; inconclusive = no clear call, values can overlap the other calls;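 also: H4 neuroglioblastoma cells stably carrying SNCA 5'UTR luciferase fusion; 0% = DMSO wells and 100% = positive control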
# TWEAK-Fn14 inh = inhibitors of TWEAK-Fn14 interaction signaling; TWEAK-stimulated Fn14 reporter cells, luciferase luminescence, 8 h; inhibition, % at 10 µM; actives 2% (n = 360,000); in the data active = inhibition above about 50%
# HIF-2a block = inhibitors of HIF-2a; inhibition, % at 18.8 µM; actives 0.72% (n = 360,000); AID 624352; 786-0 RCC cells HIF-2a reporter, luciferase luminescence, overnight;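 active = inhibition of the luminescence signal of 40% or more relative to plate controls, in a single-dose primary screen at 18.75 µM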
# HSP90 refold inh = HSP90 refolding inhibition in rabbit reticulocyte lysate; luciferase refolding luminescence, 3 h; inhibition, % at 5.6 µM; actives 0.91% (n = 290,000);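 active = inhibition above the screen-wide mean plus 3 SD, computed separately per campaign, cut at about 16% in these data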;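 also: 0% = DMSO wells and 100% = 60 µM geldanamycin wells; inhibitors lower the luminescence because luciferase stays unfolded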
# HSP90 inh confirm = HSP90 inhibition, confirmation assay | actives 64% (n = 2,300) | AID 1846 | shares compounds with HSP90 refold inh | rabbit reticulocyte lysate, luciferase refolding luminescence, 3 h | inhibition, % at 5.9 µM; in the data active = inhibition above about 18%;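 also: 0% = vehicle wells and 100% = reference inhibitor wells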
# luciferase ctr = blocks native firefly luciferase in HSP90 counter-screen | shares compounds with HSP90 refold inh | purified native firefly luciferase, luminescence | inhibition, % at 5.9 µM | actives 48% (n = 2,300) | AID 1847;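 active = inhibition above the mean inhibition of all tested sample wells plus 3 SD, cut at about 10% in these data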;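 also: 0% = DMSO with luciferase and 100% = wells lacking luciferase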
# Target sequence (P08659 whole entry, looked up): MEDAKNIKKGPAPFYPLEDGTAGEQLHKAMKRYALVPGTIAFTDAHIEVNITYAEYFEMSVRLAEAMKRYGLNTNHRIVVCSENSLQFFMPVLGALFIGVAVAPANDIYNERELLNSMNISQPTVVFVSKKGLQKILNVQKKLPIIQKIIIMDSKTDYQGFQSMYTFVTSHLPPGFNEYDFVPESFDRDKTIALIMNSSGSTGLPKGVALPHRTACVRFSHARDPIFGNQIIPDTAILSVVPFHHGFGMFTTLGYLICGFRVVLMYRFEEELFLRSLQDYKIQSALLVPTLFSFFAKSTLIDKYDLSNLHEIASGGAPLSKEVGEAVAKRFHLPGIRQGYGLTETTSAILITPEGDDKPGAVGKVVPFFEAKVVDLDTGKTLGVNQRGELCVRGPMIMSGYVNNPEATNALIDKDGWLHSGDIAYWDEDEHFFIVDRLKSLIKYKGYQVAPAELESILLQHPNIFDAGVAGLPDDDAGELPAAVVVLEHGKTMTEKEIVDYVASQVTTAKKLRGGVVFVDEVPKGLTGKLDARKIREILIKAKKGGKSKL
# An asterisk follows results filed as active; ? = inconclusive; / = no result shown. Sampled rows, rich in hits. Any-hit rate of the full collection: about 3.9%.
SMILES,C8 TRAIL sens,TROY signal inh,aSyn 5UTR inh,TWEAK-Fn14 inh,HIF-2a block,HSP90 refold inh,HSP90 inh confirm,luciferase ctr
N/C(=N\N=C\c1cccc([N+](=O)[O-])c1)c1nonc1N,-19,-32,-150,-25,-264,4,/,/
O=C1/C(=C/c2cccnc2)CC/C1=C\c1cccnc1,17,7,-65,15,35,0,/,/
CC1=CC(=O)c2ccccc2C1=O,2,15,10,10,6,4,/,/
O=C1c2ccccc2C(c2nnnn2-c2ccc3c(c2)OCCO3)N1CCc1ccccc1F (stereo not drawn),0,-14,/,0,-38,/,/,/
CC1Oc2ccccc2C=C1/C=N/Nc1ccc(C(=O)O)cc1 (stereo not drawn),-28,-10,-95,61*,-203,34*,41*,25*
CC(=O)c1ccc(OCCCC(=O)Nc2nnc(C3CC3)s2)cc1,-2,-4,/,-14,10,/,/,/
O=C(c1ccc(Cl)c(S(=O)(=O)N2CCCCCC2)c1)N1CCCCC1,-12,2,-7,-4,-55,3,/,/
Cc1cccc(-c2onc3ccc(C(=O)/C=C/N(C)C)cc23)c1,-10,-23,-31,21,-15,39*,-3,-8
Cc1ccc(/C=C/c2nnc(-c3ccc(C)cc3)o2)cc1,-16,-34,-69,-19,-192,32*,0,-19
Cc1c(-c2nc(-c3ccc(C(F)(F)F)cc3)no2)n(C)oc1=O,-4,-30,-82,-6,-185,18*,74*,-10
COCCN(Cc1nc(-c2ccc(-c3ccccc3)cc2)oc1C)C(C)C,18,-25,-215,78*,2,85*,89*,21*
Nc1cc2c(cc1Br)-c1ccccc1C2=NO,-3,8,/,37,-197,/,/,/
CCOc1c(Br)cc(/C=C2/SC(=O)N(CC(=O)N3CCCC3)C2=O)cc1OC,8,-15,-3,-20,-13,0,/,/
O=C(NCc1cccnc1)c1csc([C@H]2C[C@H](O)[C@@H](CO)O2)n1,-5,5,/,10,10,/,/,/
Cc1c(C)c2ccc(OCC(=O)Nc3ccccn3)c(C)c2oc1=O,93*,82*,110*,103*,78*,96*,100*,91*
Cc1c(Cc2ccc3c(c2)OCO3)sc(NC(=O)c2ccc3ccccc3c2)c1C(N)=O,-1,-30,-80,-50,-12,-2,/,/
COCCN1C(=O)CN(S(C)(=O)=O)CC1(C)C(=O)NCc1ccccc1 (stereo not drawn),4,/,/,/,7,/,/,/
COc1cccc2oc3cc(C#CC4(O)CCCCC4)ccc3c(=O)c12,72*,77*,-35,73*,-144,26*,30*,19*
O=C(COC(=O)c1n[nH]c2ccccc12)Nc1cccc(S(=O)(=O)N2CCOCC2)c1,-7,8,-13,1,7,2,/,/
Cc1nc(NC(=O)c2ccccc2)sc1-c1csc(NCc2ccccc2)n1,1,-37,-22,43,-58,60*,24*,-14
Cc1ccccc1NC(=O)Nc1nc2ccc(S(C)(=O)=O)cc2s1,-3,-26,-85,-72,-130,4,/,/
CC(C)Oc1ccc(F)cc1-c1cc(C(=O)NCc2ccc(C(F)(F)F)cc2)[nH]n1,18,28,/,21,7,/,/,/
CC(C)CN(CCCNC(=O)CN1C(=O)COc2ccc(S(=O)(=O)N3CCCCCC3)cc21)CC(C)C,-9,3,-1,-6,5,0,/,/
CN1CCN(C2Cc3ccccc3Sc3cc(C(F)(F)F)ccc32)CC1 (stereo not drawn),/,/,28,/,/,/,/,/
C/C(=N\Nc1nncc2ccccc12)c1ccc(O)cc1,60*,-30,-4,16,-216,20*,32*,12*
SMILES,C8 TRAIL sens,TROY signal inh,aSyn 5UTR inh,TWEAK-Fn14 inh,HIF-2a block,HSP90 refold inh,HSP90 inh confirm,luciferase ctr
CC1(C)OC2COC(c3[nH]nc4c(=O)[nH]c(=O)[nH]c34)C2O1 (stereo not drawn),-20,-12,/,-8,-3,/,/,/
O=C1C(Nc2ccccc2)=C/C(=N/S(=O)(=O)c2cccs2)c2ccccc21,97*,48,-24,97*,-5,37*,94*,2
CCOc1cccc(/C=N/NC(=S)Nc2ccccc2[N+](=O)[O-])c1O,53*,90*,-50,100*,48*,75*,71*,34*
COc1cccc(-c2cc(C(=O)Nc3cccc(O)c3)no2)c1,70*,44,14,66*,-121,18*,64*,57*
O=C(C1CCCN(S(=O)(=O)Cc2ccccc2)C1)N1CCCCC1 (stereo not drawn),-6,18,19,1,0,25*,-4,-10
Nc1cccc2c1C(=O)N(CCOc1ccccc1F)C2=O,-1,19,30,59*,-77,30*,51*,45*
O=C(N/N=C/c1c[nH]c2ccccc12)c1sc2ccccc2c1Cl,-4,-30,-69,-25,-264,2,/,/
Cc1ccc2c(c1)sc(=NC(=O)c1cccs1)n2C,91*,59*,85*,89*,-6,28*,84*,80*
CCCSc1ccc2nc(-c3ccccc3)cn2c1,92*,78*,111*,97*,69*,46*,90*,83*
CC1=NN(c2nc3ccccc3[nH]2)C(=O)/C1=C/N(C)C,88*,4,/,31,-41,8,/,/
CC(NC(=O)CSc1nnc(-c2cccnc2)n1N)c1ccccc1 (stereo not drawn),-16,8,1,9,13,18*,0,-7
O=C(Nc1ccc(S(=O)(=O)NCCc2ccccc2)cc1)c1ccco1,-3,9,0,16,-14,26*,-7,-9
COc1cc(NC(=O)CN2C(=O)COc3ccccc32)cc(OC)c1,3,-16,/,23,14,/,/,/
CC1=C(C(=O)N2CCOCC2)CC(CC(=O)NCc2ccco2)C(=O)N1Cc1ccc(C(C)(C)C)cc1 (stereo not drawn),-13,-7,/,3,3,/,/,/
c1ccc(CSc2nnc3ccc(-c4ccncc4)nn23)cc1,-4,8,0,-5,14,2,/,/
CCn1c(=O)cc(OCC(=O)NCCc2ccc(OC)c(OC)c2)c2ccccc21,-4,2,22,1,9,48*,-4,-16
CCOC(=O)N1CCN(C(=O)Nc2ccc3nc(C)c(C)nc3c2)CC1,-5,-3,9,-18,5,1,/,/
CC/C(=N\Nc1ccc([N+](=O)[O-])cc1[N+](=O)[O-])c1ccc(O)cc1,4,18,9,-21,-3,-1,/,/
CSCCC(C(=O)NCc1ccccc1)n1c(Cc2cc(F)cc(F)c2)nc2ccccc21 (stereo not drawn),-10,/,/,/,5,/,/,/
O=C(Oc1c(-c2ccccc2)c(=O)n2c3c(cccc13)CC2)c1ccco1,15,11,-30,4,-3,-2,/,/
